Measured values: the supplement of paper PMC10646978
± gives the standard deviation.

Tests used:
Details in all cases: modulator concentration 10 µM
[1] = test system: RAW-Dual (murine macrophage reporter line); assay: NF-kB reporter (SEAP) activity fold change vs agonist alone; higher = enhanced NF-kB activity
How it was run: (§1)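 RAW-Dual murine macrophage reporter cells were plated at 50 000 per well in 384-well plates, pin-transferred compound to 10 μM final, and pre-incubated for 1 hour at 37 °C before a PRR agonist was added and the cells incubated overnight. NF-κB activity was read from supernatant SEAP with QUANTI-Blue at 620 nm absorbance, and IRF activity from Lucia luciferase with QUANTI-Luc by luminescence. Each signal was expressed as fold change by dividing by the mean agonist-only control on the same plate. Two replicate plates were averaged, with errors obtained by propagation.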

[2] = test system: RAW-Dual (murine macrophage reporter line); assay: IRF reporter (Lucia luciferase) activity fold change vs agonist alone; higher = enhanced IRF activity
How it was run: as §1

[3] = test system: RAW-Dual (murine macrophage reporter line); assay: viability score (confluency relative to resting cells, overnight) (fraction); higher = more viable, active = viable (0.7 or more)
How it was run: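 Confluency was the readout: RAW-Dual macrophages were imaged with IncuCyte after an overnight exposure to compound at 10 μM final. IncuCyte software produced two masks over all imaged wells. The viability score expresses confluency against resting cells, and both masks had to exceed 70% of resting cells for a compound to meet the cutoff.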

[4] = agonist: CpG ODN 1826 0.5 ug/mL

Row | SMILES | NF-kB reporter [1, 4] | NF-kB reporter ([1]; agonist: LPS 0.1 ug/mL) | NF-kB reporter ([1]; agonist: MPLA […]) | IRF reporter ([2]; agonist: 3'3'-cGAMP 10 ug/mL) | IRF reporter ([2]; agonist: LPS 0.1 ug/mL) | IRF reporter ([2]; agonist: MPLA […]) | viability score [3]
1 | COC(=O)C1=CN(CC2CCCO2)C=C(C(=O)OC)C1c1ccccc1Br (centres undefined) | 1.08 ± 0.23 | 0.956 ± 0.094 | 1.01 ± 0.11 | 0.956 ± 0.032 | 1.18 ± 0.21 | 1.05 ± 0.11 | 0.726 (active)
2 | CC1(C)OC(=O)C=CC2(C)C1CC(O)C1(C)C2CCC2(C)C(c3ccoc3)OC(=O)C3OC321 (centres undefined) | 1.29 ± 0.35 | 1.1 ± 0.11 | 1.06 ± 0.14 | 0.944 ± 0.032 | 1.22 ± 0.15 | 1.24 ± 0.17 | 0.99 (active)
3 | CC(=O)c1ccc2c3c([nH]c2c1)CCCC3 | 0.792 ± 0.072 | 0.823 ± 0.072 | 1.01 ± 0.092 | 0.936 ± 0.05 | 1.34 ± 0.077 | 1.53 ± 0.15 | 1.01 (active)
4 | CCC1SC(=NN=Cc2cccc3ccccc23)NC1=O (centres undefined) | 1.08 ± 0.14 | 0.974 ± 0.087 | 0.972 ± 0.044 | 0.92 ± 0.034 | 1.01 ± 0.085 | 0.974 ± 0.2 | 1 (active)
5 | O=C(CCCN1CCC(O)(c2ccc(Br)cc2)CC1)c1ccc(F)cc1 [Prestw-509] | 0.892 ± 0.15 | 1.12 ± 0.14 | 1.04 ± 0.13 | 0.925 ± 0.024 | 1.01 ± 0.16 | 1.16 ± 0.13 | 0.998 (active)
6 | Clc1ccc(Cn2c(CN3CCCC3)nc3ccccc32)cc1 [Prestw-227] | 0.369 ± 0.076 | 1.12 ± 0.1 | 1.06 ± 0.14 | 0.682 ± 0.038 | 1.07 ± 0.1 | 1.37 ± 0.18 | 0.787 (active)
7 | N#Cc1nc(-c2ccc(COc3ccc(Cl)cc3)o2)oc1N1CCCCC1 | 0.826 ± 0.063 | 1.29 ± 0.14 | 1.13 ± 0.075 | 1.21 ± 0.047 | 1.57 ± 0.1 | 1.12 ± 0.15 | 0.998 (active)
8 | Cc1c(Cl)cccc1NC(=O)C(Cl)=Cc1ccccc1 | 0.757 ± 0.082 | 0.929 ± 0.11 | 1.07 ± 0.095 | 0.799 ± 0.04 | 1.13 ± 0.068 | 1.25 ± 0.11 | 1.01 (active)
9 | CN1CCN(c2nc3c(=O)[nH]cnc3n2C2OC(CO)C(O)C2O)CC1 (centres undefined) | 0.979 ± 0.11 | 1.03 ± 0.071 | 0.904 ± 0.084 | 1.01 ± 0.089 | 1.22 ± 0.082 | 1.08 ± 0.25 | 1.01 (active)
10 | CCC(=O)N1c2ccccc2NC2=C(C(=O)CC(c3ccccc3F)C2)C1c1ccc(C)cc1 (centres undefined) | 1.02 ± 0.12 | 1.07 ± 0.079 | 1 ± 0.064 | 0.985 ± 0.043 | 1.35 ± 0.3 | 1.07 ± 0.072 | 1.01 (active)
11 | COC1(c2ccc(Cl)cc2)OC(=O)c2ccccc21 (centres undefined) | 0.805 ± 0.1 | 0.974 ± 0.052 | 1.07 ± 0.093 | 0.9 ± 0.052 | 1.06 ± 0.073 | 1.13 ± 0.16 | 0.992 (active)
12 | COc1ccc(C2(C#N)CCC(C(=O)O)CC2)cc1OC1CCCC1 (centres undefined) | 1.37 ± 0.11 | 1.16 ± 0.085 | 1.37 ± 0.16 | 1.05 ± 0.048 | 1.25 ± 0.083 | 1.38 ± 0.12 | 1.02 (active)
13 | CCOC(=O)Cc1cc(OC)c(OC)cc1C(C)=NNc1ccccc1 | 0.719 ± 0.056 | 0.831 ± 0.12 | 0.98 ± 0.085 | 0.816 ± 0.055 | 1.13 ± 0.065 | 1.09 ± 0.15 | 1 (active)
14 | CC1(C)CC(=O)C2=C(C1)OC(N)=C(C#N)C2C1CCCCC1 (centres undefined) | 0.983 ± 0.076 | 0.926 ± 0.12 | 0.929 ± 0.093 | 0.987 ± 0.089 | 1.33 ± 0.22 | 1.47 ± 0.19 | 1.01 (active)
15 | COc1ccc(N(CC(=O)Nc2ccc3ccccc3c2)S(C)(=O)=O)cc1OC | 0.921 ± 0.074 | 1.06 ± 0.06 | 0.883 ± 0.054 | 0.907 ± 0.025 | 1.43 ± 0.18 | 1.06 ± 0.14 | 1.01 (active)
16 | CCCOc1ccc(C2NC(=O)NC(C)=C2C(=O)OC(C)C(C)(C)C)cc1OC (centres undefined) | 0.557 ± 0.033 | 1.04 ± 0.063 | 0.746 ± 0.052 | 0.478 ± 0.016 | 0.722 ± 0.077 | 0.656 ± 0.061 | 0.96 (active)
17 | Cc1[nH]c2ccc(Br)cc2c(=O)c1CN1CCOCC1 | 1.06 ± 0.062 | 0.995 ± 0.11 | 0.972 ± 0.027 | 1.01 ± 0.073 | 0.973 ± 0.1 | 0.937 ± 0.16 | 0.995 (active)
18 | CCOC(=O)CC(C(=O)OCC)P(=O)(c1ccccc1)c1ccccc1 (centres undefined) | 0.85 ± 0.048 | 0.943 ± 0.086 | 1.02 ± 0.14 | 0.993 ± 0.061 | 1.17 ± 0.095 | 1.15 ± 0.23 | 1.01 (active)
19 | Cc1ccc(Nc2nc(Cl)nc(Nc3ccc(C(C)C)cc3)n2)cc1 | 0.851 ± 0.067 | 1.06 ± 0.078 | 1.19 ± 0.13 | 0.828 ± 0.045 | 1.1 ± 0.19 | 1.33 ± 0.32 | 1.03 (active)
20 | OC(Cn1cncn1)(Cn1cncn1)c1ccc(F)cc1F | 0.875 ± 0.072 | 0.967 ± 0.066 | 1.05 ± 0.091 | 1.02 ± 0.052 | 1.46 ± 0.096 | 1.62 ± 0.18 | 0.988 (active)
21 | CCOCCn1c(C2CCN(CCc3ccc(C(C)(C)C(=O)O)cc3)CC2)nc2ccccc21 | 1.29 ± 0.34 | 0.976 ± 0.065 | 1 ± 0.098 | 0.925 ± 0.034 | 1.08 ± 0.13 | 1.04 ± 0.13 | 0.521 (inactive)
22 | CCOc1ccc2c(c1)C(C)=CC(C)(C)N2 [Prestw-765] | 0.892 ± 0.098 | 1.07 ± 0.055 | 1.11 ± 0.029 | 0.812 ± 0.065 | 0.967 ± 0.052 | 0.997 ± 0.082 | 1 (active)
23 | Cc1ccc2c(c1)C(=O)CC(O)(C(F)F)O2 (centres undefined) | 0.922 ± 0.073 | 1 ± 0.067 | 0.954 ± 0.062 | 0.764 ± 0.12 | 0.984 ± 0.089 | 0.959 ± 0.14 | 1 (active)
24 | N[C@H]1CONC1=O | 1.08 ± 0.13 | 1.06 ± 0.057 | 1.03 ± 0.074 | 1.02 ± 0.1 | 0.957 ± 0.039 | 0.949 ± 0.1 | 1.01 (active)
25 | O=C(O)CCn1c2c(c3ccccc31)C[C@H](NS(=O)(=O)c1ccc(F)cc1)CC2 | 1.13 ± 0.27 | 0.94 ± 0.061 | 0.947 ± 0.06 | 0.879 ± 0.072 | 1.2 ± 0.29 | 1.1 ± 0.12 | 1 (active)
26 | CCN(CC)c1ccc(C=NNc2cc(N3CCOCC3)nc(N3CCOCC3)n2)cc1 | 0.894 ± 0.096 | 1.03 ± 0.11 | 0.994 ± 0.1 | 0.458 ± 0.07 | 1.28 ± 0.23 | 1.25 ± 0.17 | 0.994 (active)
27 | Nc1nc(Cl)nc2c1ncn2[C@@H]1O[C@H](CO)[C@@H](O)[C@@H]1F | 2.13 ± 0.16 | 1.41 ± 0.13 | 1.4 ± 0.087 | 1.08 ± 0.26 | 1.01 ± 0.045 | 0.918 ± 0.15 | 0.482 (inactive)
